The values below come from PubChem BioAssay (NCATS).

The source made the active and inactive calls. Entries that show only a call come without a potency. The call rests on the fitted dose curve; in most records, active means well fitted inhibition curve with a large enough effect; inconclusive means small, poorly fitted or top-dose-only effect; inactive means no such curve, though single readings can be large or run the other way.

A short description of the test: qHTS assay for measurement of the activity of small molecule inhibitors on Zika virus induced Caspase-3 activity in human astrocytoma cells (AID 1224859). Particulars: SNB-19 ZIKV-induced caspase-3/7, luminescence, 6 h; series mostly up to 45.7 µM. The method in brief:
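Readout is luminescence from Caspase-Glo 3/7 added after a 6 h ZIKV infection (2 FFU/cell) of compound-pretreated (1 h) SNB-19 cells; data expressed as % inhibition versus uninfected and infected wells.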
For orientation: qHTS replaces the single test concentration by a dilution series.
On to `COc1cccc2c1[C@]13CCN(CC4CC4)[C@H](C2)[C@]1(OC)CCC(=O)C3`, for which the Potency result was “inactive”.
Take `C[C@]12CCC(=O)C(O)=C1CC[C@@H]1[C@H]3CCC(=O)[C@@]3(C)CC[C@@H]12`: the Potency result is “inactive”.
With `c1cc2c(cc1[C@H]1OC[C@H]3[C@H]1CO[C@H]3c1ccc3c(c1)OCO3)OCO2`, the Potency entry was “inactive”.
The result for `NCCc1c[nH]c2ccccc12` reads “inactive”; that for `COc1ccc(C(=O)c2c(C)n(CCN3CCOCC3)c3cc(I)ccc23)cc1`, “inactive”; that for `c1ccc(CCCN2CCN(CCOC(c3ccccc3)c3ccccc3)CC2)cc1`, “inactive”.
The result for `CN1CCN(c2ccc([N+](=O)[O-])c3no[n+]([O-])c23)CC1` reads “inactive”; that for `CCOC(=O)c1cncn1[C@H](C)c1ccccc1`, “inactive”.
As for `C[C@]12N[C@H](Cc3ccccc31)c1ccccc12`, the entry is “inactive”.
On to `CC[N+]1(CCOC(=O)C(O)(c2ccccc2)c2ccccc2)CCCCC1`, for which the Potency entry is “inactive”.
The result for `N#C[C@H](O[C@@H]1O[C@H](CO[C@@H]2O[C@H](CO)[C@H](O)[C@H](O)[C@H]2O)[C@H](O)[C@H](O)[C@H]1O)c1ccccc1` reads “inactive”; that for `CC(C)(C)[C@]1(O)C[C@@H]2OC(=O)C[C@@]23C(=O)O[C@@H]2OC(=O)[C@H](O)C213` (stereo partly specified), “inactive”.
`C[C@@H]1O[C@H](C[N+](C)(C)C)C[C@H]1O`: the Potency result was “inactive”.
`O=C(O)[C@@H]1CCN1`: the Potency entry is “inactive”.
With `COc1ccc2c(c1)CN(C)CC2c1ccc(Cl)c(Cl)c1` (stereo unspecified), the Potency entry is “inactive”.
`CCCN1CCO[C@@H]2c3cc(O)ccc3OC[C@H]21`: the Potency result is “inactive”.
As for `CC[C@@H](C(N)=O)N1CCCC1=O`, the entry is “inactive”; as for `COc1cc(C(O)CN)ccc1O` (stereo unspecified), “inactive”; as for `CC(O)=C(C#N)C(=O)Nc1cc(Br)ccc1Br`, “inactive”.
With `Clc1cnc(Oc2ccc(Oc3ncc(Cl)cc3Cl)cc2)c(Cl)c1`, the Potency result is “inactive”.
Take `Oc1ccc2c3c1O[C@H]1c4[nH]c5c(c4C[C@@]4(O)[C@@H](C2)N(CC2CC2)CC[C@]314)C[C@@]1(O)[C@H]2Cc3ccc(O)c4c3[C@@]1(CCN2CC1CC1)[C@H]5O4`: the Potency entry is “inactive”.
On to `CCCCCC[C@H]1C(=O)O[C@H](C)[C@H](NC(=O)c2cccc(NC=O)c2O)C(=O)O[C@@H](C)[C@@H]1OC(=O)CC(C)C`, for which the Potency entry was “inactive”.
With `C1=C2CCCN[C@H]2[C@@H]2C[C@H]1[C@@H]1CCCCN1C2`, the Potency entry is “inactive”.
As for `CC(C)(O)C(=O)Nc1ccc([N+](=O)[O-])c(C(F)(F)F)c1`, the entry is “inactive”; as for `CCC(=O)OC1CCC2C3CCC4=CC(=O)CC[C@@]4(C)C3CC[C@]12C` (stereo partly specified), “inactive”; as for `CCCN1CCC[C@H](c2cccc(O)c2)C1`, “inactive”.
